Data from paper PMC11006913.
Changes are numbered by the printed parent chain.

Experiments:
Test in all cases: PBM; 200 nM protein, PBS
Details in all cases: dsDNA, one strand shown
[1] = target: ALX4 (Homo sapiens, UniProt Q9H161 200-286)
[2] = target: ALX4 (Homo sapiens, UniProt Q9H161 200-286, Q225E)
[3] = target: ALX1 (Homo sapiens, UniProt Q15699 118-204, L144V)
[4] = target: ALX3 (Homo sapiens, UniProt O95076 139-225, N203Q)
[5] = target: ALX1 (Homo sapiens, UniProt Q15699 118-204, L144R)
[6] = target: ALX3 (Homo sapiens, UniProt O95076 139-225)
[7] = target: PROP1 (Homo sapiens, UniProt O75360 56-141)
[8] = target: HESX1 (Homo sapiens, UniProt Q9UBX0 95-180, R109Q)
[9] = target: PROP1 (Homo sapiens, UniProt O75360 56-141, R99H)
[10] = target: ALX3 (Homo sapiens, UniProt O95076 139-225, L168Q)
[11] = target: ALX3 (Homo sapiens, UniProt O95076 139-225, L168V)
[12] = target: PROP1 (Homo sapiens, UniProt O75360 56-141, F88S)
[13] = target: ALX3 (Homo sapiens, UniProt O95076 139-225, N203S)
[14] = target: T1, PAX4 (Homo sapiens, UniProt O43316 9-242, R200K)
T1 sequence: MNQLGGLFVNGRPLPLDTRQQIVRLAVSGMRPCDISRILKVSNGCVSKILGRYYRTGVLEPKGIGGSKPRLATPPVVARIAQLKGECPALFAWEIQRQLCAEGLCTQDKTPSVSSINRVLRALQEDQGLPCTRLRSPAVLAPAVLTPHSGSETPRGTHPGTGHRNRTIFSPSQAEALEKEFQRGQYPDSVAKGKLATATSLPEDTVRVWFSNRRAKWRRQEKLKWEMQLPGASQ

[15] = target: T2, PAX4 (Homo sapiens, UniProt O43316 9-242)
T2 sequence: T1 sequence with K192R

[16] = target: PITX2 (Homo sapiens, UniProt Q99697 72-157)
[17] = target: ALX1 (Homo sapiens, UniProt Q15699 118-204)
[18] = target: HOXB6 (Homo sapiens, UniProt P17509 132-218, K202E)
[19] = target: MSX2 (Homo sapiens, UniProt P35548 130-214, R199I)
[20] = target: T3, PAX4 (Homo sapiens, UniProt O43316 9-242, R200Q)
T3 sequence: T1 sequence with K192Q

[21] = target: T4, PAX4 (Homo sapiens, UniProt O43316 9-242, F177V)
T4 sequence: T1 sequence with F169V, K192R

[22] = target: MSX2 (Homo sapiens, UniProt P35548 130-214)
[23] = target: T5, PAX4 (Homo sapiens, UniProt O43316 9-242, F177Y)
T5 sequence: T1 sequence with F169Y, K192R

[24] = target: MSX2 (Homo sapiens, UniProt P35548 130-214, F161Y)
[25] = target: T6, PAX4 (Homo sapiens, UniProt O43316 9-242, R227W)
T6 sequence: T1 sequence with K192R, R219W

[26] = target: HOXB6 (Homo sapiens, UniProt P17509 132-218)
[27] = target: PRRX1 (Homo sapiens, UniProt P54821 80-166, F113S)
[28] = target: PRRX1 (Homo sapiens, UniProt P54821 80-166)
PRRX1 (Homo sapiens, UniProt P54821 80-166), sequence (P54821 80-166): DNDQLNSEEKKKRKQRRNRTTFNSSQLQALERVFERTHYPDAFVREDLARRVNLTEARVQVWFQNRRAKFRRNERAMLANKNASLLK

ALX4 (Homo sapiens, UniProt Q9H161 200-286), sequence (Q9H161 200-286): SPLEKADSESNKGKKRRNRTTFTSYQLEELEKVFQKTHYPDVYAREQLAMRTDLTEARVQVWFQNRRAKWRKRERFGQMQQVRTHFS
ALX1 (Homo sapiens, UniProt Q15699 118-204, L144V), sequence (Q15699 118-204 L144V): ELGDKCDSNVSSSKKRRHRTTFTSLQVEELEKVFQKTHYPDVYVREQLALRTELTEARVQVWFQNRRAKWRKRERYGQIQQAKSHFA
ALX4 (Homo sapiens, UniProt Q9H161 200-286, Q225E), sequence (Q9H161 200-286 Q225E): as the sequence (Q9H161 200-286) above, with Q26E counted along it
ALX1 (Homo sapiens, UniProt Q15699 118-204, L144R), sequence (Q15699 118-204 L144R): as the sequence (Q15699 118-204 L144V) above, with V27R counted along it
ALX1 (Homo sapiens, UniProt Q15699 118-204), sequence (Q15699 118-204): as the sequence (Q15699 118-204 L144V) above, with V27L counted along it
MSX2 (Homo sapiens, UniProt P35548 130-214, F161Y), sequence (P35548 130-214 F161Y): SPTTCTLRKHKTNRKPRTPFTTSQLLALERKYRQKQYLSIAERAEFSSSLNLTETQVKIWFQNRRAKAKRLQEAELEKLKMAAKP
MSX2 (Homo sapiens, UniProt P35548 130-214), sequence (P35548 130-214): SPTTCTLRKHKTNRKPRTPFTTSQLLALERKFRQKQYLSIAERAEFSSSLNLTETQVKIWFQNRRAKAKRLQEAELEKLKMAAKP
MSX2 (Homo sapiens, UniProt P35548 130-214, R199I), sequence (P35548 130-214 R199I): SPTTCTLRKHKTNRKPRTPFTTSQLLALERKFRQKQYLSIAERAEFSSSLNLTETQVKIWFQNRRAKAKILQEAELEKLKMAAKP
ALX3 (Homo sapiens, UniProt O95076 139-225, N203S), sequence (O95076 139-225 N203S): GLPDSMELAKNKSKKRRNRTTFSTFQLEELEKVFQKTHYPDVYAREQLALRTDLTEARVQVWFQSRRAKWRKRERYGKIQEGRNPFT
HESX1, sequence (Q9UBX0 95-180 R109Q): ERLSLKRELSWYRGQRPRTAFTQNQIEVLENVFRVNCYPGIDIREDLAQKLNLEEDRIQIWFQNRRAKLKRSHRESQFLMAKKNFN
ALX3 (Homo sapiens, UniProt O95076 139-225), sequence (O95076 139-225): as the sequence (O95076 139-225 N203S) above, with S65N counted along it
PROP1 (Homo sapiens, UniProt O75360 56-141, R99H), sequence (O75360 56-141 R99H): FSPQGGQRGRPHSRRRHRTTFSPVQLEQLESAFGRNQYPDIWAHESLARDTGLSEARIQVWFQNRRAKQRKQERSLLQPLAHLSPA
HOXB6 (Homo sapiens, UniProt P17509 132-218), sequence (P17509 132-218): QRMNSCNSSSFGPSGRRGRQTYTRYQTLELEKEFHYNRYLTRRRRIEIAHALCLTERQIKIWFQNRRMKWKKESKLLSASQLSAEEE
PRRX1 (Homo sapiens, UniProt P54821 80-166, F113S), sequence (P54821 80-166 F113S): as the sequence (P54821 80-166) above, with F34S counted along it
PROP1 (Homo sapiens, UniProt O75360 56-141, F88S), sequence (O75360 56-141 F88S): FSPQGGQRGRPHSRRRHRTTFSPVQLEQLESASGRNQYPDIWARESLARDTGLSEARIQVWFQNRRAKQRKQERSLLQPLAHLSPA
HOXB6 (Homo sapiens, UniProt P17509 132-218, K202E), sequence (P17509 132-218 K202E): as the sequence (P17509 132-218) above, with K71E counted along it
ALX3 (Homo sapiens, UniProt O95076 139-225, L168V), sequence (O95076 139-225 L168V): as the sequence (O95076 139-225 N203S) above, with L30V, S65N counted along it
ALX3 (Homo sapiens, UniProt O95076 139-225, N203Q), sequence (O95076 139-225 N203Q): as the sequence (O95076 139-225 N203S) above, with S65Q counted along it
ALX3 (Homo sapiens, UniProt O95076 139-225, L168Q), sequence (O95076 139-225 L168Q): as the sequence (O95076 139-225 N203S) above, with L30Q, S65N counted along it
PROP1 (Homo sapiens, UniProt O75360 56-141), sequence (O75360 56-141): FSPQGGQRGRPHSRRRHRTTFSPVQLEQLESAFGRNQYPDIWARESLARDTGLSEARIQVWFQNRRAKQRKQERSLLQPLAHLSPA

## AATTAAAG
[1]
  binding signal: 13.6 upbm affinity estimate (log intensity, higher = more binding, comparable within an allelic series)
[2]
  binding signal: 12.8 upbm affinity estimate (log intensity, higher = more binding, comparable within an allelic series)
[3]
  binding signal: 11.4 upbm affinity estimate (log intensity, higher = more binding, comparable within an allelic series)
[4]
  binding signal: 8.35 upbm affinity estimate (log intensity, higher = more binding, comparable within an allelic series)
[5]
  binding signal: 11 upbm affinity estimate (log intensity, higher = more binding, comparable within an allelic series)
[6]
  binding signal: 12.3 upbm affinity estimate (log intensity, higher = more binding, comparable within an allelic series)
[7]
  binding signal: 11.2 upbm affinity estimate (log intensity, higher = more binding, comparable within an allelic series)
[8]
  binding signal: 8.69 upbm affinity estimate (log intensity, higher = more binding, comparable within an allelic series)
[9]
  binding signal: 10.9 upbm affinity estimate (log intensity, higher = more binding, comparable within an allelic series)
[10]
  binding signal: 10.3 upbm affinity estimate (log intensity, higher = more binding, comparable within an allelic series)
[11]
  binding signal: 9.9 upbm affinity estimate (log intensity, higher = more binding, comparable within an allelic series)
[12]
  binding signal: 7.55 upbm affinity estimate (log intensity, higher = more binding, comparable within an allelic series)
[13]
  binding signal: 8.43 upbm affinity estimate (log intensity, higher = more binding, comparable within an allelic series)

## CAGCGTAA
[14]
  binding signal: 10.6 upbm affinity estimate (log intensity, higher = more binding, comparable within an allelic series)
[15]
  binding signal: 10.8 upbm affinity estimate (log intensity, higher = more binding, comparable within an allelic series)

## GAGGACTC
[1]
  binding signal: 8.06 upbm affinity estimate (log intensity, higher = more binding, comparable within an allelic series)
[2]
  binding signal: 8.19 upbm affinity estimate (log intensity, higher = more binding, comparable within an allelic series)
[3]
  binding signal: 6.41 upbm affinity estimate (log intensity, higher = more binding, comparable within an allelic series)
[16]
  binding signal: 7.89 upbm affinity estimate (log intensity, higher = more binding, comparable within an allelic series)
[5]
  binding signal: 6.53 upbm affinity estimate (log intensity, higher = more binding, comparable within an allelic series)
[17]
  binding signal: 6.39 upbm affinity estimate (log intensity, higher = more binding, comparable within an allelic series)

## CAGCCCGC
[14]
  binding signal: 9.17 upbm affinity estimate (log intensity, higher = more binding, comparable within an allelic series)
[15]
  binding signal: 9.23 upbm affinity estimate (log intensity, higher = more binding, comparable within an allelic series)
[18]
  binding signal: 9 upbm affinity estimate (log intensity, higher = more binding, comparable within an allelic series)
[19]
  binding signal: 9.36 upbm affinity estimate (log intensity, higher = more binding, comparable within an allelic series)
[20]
  binding signal: 9.12 upbm affinity estimate (log intensity, higher = more binding, comparable within an allelic series)
[21]
  binding signal: 9.04 upbm affinity estimate (log intensity, higher = more binding, comparable within an allelic series)
[22]
  binding signal: 9.33 upbm affinity estimate (log intensity, higher = more binding, comparable within an allelic series)
[23]
  binding signal: 8.99 upbm affinity estimate (log intensity, higher = more binding, comparable within an allelic series)
[24]
  binding signal: 9.37 upbm affinity estimate (log intensity, higher = more binding, comparable within an allelic series)
[25]
  binding signal: 9.09 upbm affinity estimate (log intensity, higher = more binding, comparable within an allelic series)
[26]
  binding signal: 8.96 upbm affinity estimate (log intensity, higher = more binding, comparable within an allelic series)

## CAGCCGGC
[14]
  binding signal: 9.11 upbm affinity estimate (log intensity, higher = more binding, comparable within an allelic series)
[27]
  binding signal: 9.15 upbm affinity estimate (log intensity, higher = more binding, comparable within an allelic series)
[15]
  binding signal: 9.27 upbm affinity estimate (log intensity, higher = more binding, comparable within an allelic series)
[19]
  binding signal: 9.43 upbm affinity estimate (log intensity, higher = more binding, comparable within an allelic series)
[20]
  binding signal: 9.19 upbm affinity estimate (log intensity, higher = more binding, comparable within an allelic series)
[21]
  binding signal: 9.05 upbm affinity estimate (log intensity, higher = more binding, comparable within an allelic series)
[22]
  binding signal: 9.21 upbm affinity estimate (log intensity, higher = more binding, comparable within an allelic series)
[23]
  binding signal: 9.05 upbm affinity estimate (log intensity, higher = more binding, comparable within an allelic series)
[24]
  binding signal: 9.41 upbm affinity estimate (log intensity, higher = more binding, comparable within an allelic series)
[25]
  binding signal: 9.13 upbm affinity estimate (log intensity, higher = more binding, comparable within an allelic series)
[28]
  binding signal: 8.9 upbm affinity estimate (log intensity, higher = more binding, comparable within an allelic series)

## GACCGTCC
[1]
  binding signal: 8.08 upbm affinity estimate (log intensity, higher = more binding, comparable within an allelic series)
[2]
  binding signal: 8.15 upbm affinity estimate (log intensity, higher = more binding, comparable within an allelic series)
[3]
  binding signal: 6.23 upbm affinity estimate (log intensity, higher = more binding, comparable within an allelic series)
[16]
  binding signal: 8.03 upbm affinity estimate (log intensity, higher = more binding, comparable within an allelic series)
[5]
  binding signal: 6.38 upbm affinity estimate (log intensity, higher = more binding, comparable within an allelic series)
[17]
  binding signal: 6.51 upbm affinity estimate (log intensity, higher = more binding, comparable within an allelic series)
